Holding throughout (settings): modulator concentration 10 µM
The subject of assay [1] is RAW-Dual (murine macrophage reporter line). The assay is described as follows: NF-kB reporter (SEAP) activity fold change vs agonist alone; higher = enhanced NF-kB activity. An outline of the steps: (§1)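 RAW-Dual murine macrophage reporter cells were seeded at 50 000 per well in 384-well plates and pre-incubated 1 hour at 37 °C with compound pin-transferred to 10 μM final. After 1 hour, a PRR agonist was added and cells incubated overnight. Supernatant NF-κB (SEAP, QUANTI-Blue, 620 nm absorbance) and IRF (Lucia luciferase, QUANTI-Luc, luminescence) signals were divided by the mean agonist-only control on the same plate to give fold change. Two replicate plates were averaged, with errors by propagation.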

Assay [2] shares this test system. As to the kind of experiment: IRF reporter (Lucia luciferase) activity fold change vs agonist alone; higher = enhanced IRF activity. The method, boiled down: as §1
For assay [3] the test system is unchanged. The assay is described as follows: viability score (confluency relative to resting cells, overnight) (fraction); higher = more viable, active = viable (0.7 or more). The method, boiled down:
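Overnight exposure to 10 μM final compound was carried out on RAW-Dual macrophages in 384-well plates. IncuCyte software generated two confluency masks over all wells imaged with IncuCyte. The viability score gives confluency in relation to resting cells. A compound met the cutoff if each mask exceeded 70% of resting cells.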

[4] abbreviates: agonist: CpG ODN 1826 0.5 ug/mL.

± gives the standard deviation.

On to `Cc1cccc(C(=O)Nc2cccc([N+](=O)[O-])c2C)c1`, for which the NF-kB reporter in assay [1] (setting [4]) stood at 1.1 ± 0.067; in assay [1] (agonist: LPS 0.1 ug/mL), 1 ± 0.062; in assay [1] (agonist: MPLA […]), 0.86 ± 0.095. Further, the IRF reporter in assay [2] (agonist: 3'3'-cGAMP 10 ug/mL) was 0.964 ± 0.04; in assay [2] (agonist: LPS 0.1 ug/mL) it was 1.33 ± 0.15; in assay [2] (agonist: MPLA […]) it was 1.12 ± 0.099. For the same compound, the viability score in assay [3] is 0.992 (active).

Consider `CCN1CCCC1CNC(=O)c1cc(S(=O)(=O)CC)c(N)cc1OC` (stereo unspecified), for which the NF-kB reporter in assay [1] (setting [4]) is 1.69 ± 0.23; in assay [1] (agonist: LPS 0.1 ug/mL) it was 1.28 ± 0.32; in assay [1] (agonist: MPLA […]), 1.23 ± 0.089. Moreover, the IRF reporter in assay [2] (agonist: 3'3'-cGAMP 10 ug/mL) is 0.819 ± 0.032; in assay [2] (agonist: LPS 0.1 ug/mL), 0.957 ± 0.29; in assay [2] (agonist: MPLA […]), 0.808 ± 0.12. Besides, the viability score in assay [3] is 0.994 (active).

As to `CCN1C(C)=C(C(=O)OC)C(c2ccc([N+](=O)[O-])cc2)C(C(=O)OC)=C1C`, the NF-kB reporter in assay [1] (setting [4]) stood at 1.17 ± 0.11; in assay [1] (agonist: LPS 0.1 ug/mL), 0.868 ± 0.079; in assay [1] (agonist: MPLA […]) it was 0.991 ± 0.049. Also, the IRF reporter in assay [2] (agonist: 3'3'-cGAMP 10 ug/mL) was 0.981 ± 0.037; in assay [2] (agonist: LPS 0.1 ug/mL) it was 0.954 ± 0.044; in assay [2] (agonist: MPLA […]), 0.961 ± 0.1. In addition, in assay [3], the viability score was 0.994 (active).

For the compound `COC(=O)C1=C(C)NC(C)=C(C(=O)O[C@@H]2CCCN(Cc3ccccc3)C2)[C@@H]1c1cccc([N+](=O)[O-])c1` [Prestw-1766], the NF-kB reporter in assay [1] (setting [4]) was 0.317 ± 0.025; in assay [1] (agonist: LPS 0.1 ug/mL) it was 0.731 ± 0.069; in assay [1] (agonist: MPLA […]) it was 0.717 ± 0.071. The figures for the IRF reporter in assay [2] (agonist: 3'3'-cGAMP 10 ug/mL), in assay [2] (agonist: LPS 0.1 ug/mL) and in assay [2] (agonist: MPLA […]) were 0.412 ± 0.043, 1.1 ± 0.14 and 0.886 ± 0.21, respectively. In assay [3], the viability score is 1.07 (active).

With `C#Cc1cccc(Nc2ncnc3cc4c(cc23)OCCOCCOCCO4)c1`, the NF-kB reporter in assay [1] (setting [4]) is 0.937 ± 0.043; in assay [1] (agonist: LPS 0.1 ug/mL) it was 1 ± 0.11; in assay [1] (agonist: MPLA […]), 1.11 ± 0.093. In addition, the IRF reporter in assay [2] (agonist: 3'3'-cGAMP 10 ug/mL) turned out to be 1.02 ± 0.05; in assay [2] (agonist: LPS 0.1 ug/mL), 1.2 ± 0.17; in assay [2] (agonist: MPLA […]) it was 1.39 ± 0.36. Also, in assay [3], the viability score was 1.02 (active).

For `COC(=O)C1=C(C)NC(=O)NC1c1ccc(Cl)c(Cl)c1` (stereo unspecified), the NF-kB reporter was determined as 0.979 ± 0.11 in assay [1] (setting [4]), 1.03 ± 0.067 in assay [1] (agonist: LPS 0.1 ug/mL) and 0.951 ± 0.04 in assay [1] (agonist: MPLA […]). The IRF reporter came to 0.992 ± 0.16 in assay [2] (agonist: 3'3'-cGAMP 10 ug/mL), 1.05 ± 0.1 in assay [2] (agonist: LPS 0.1 ug/mL) and 0.964 ± 0.24 in assay [2] (agonist: MPLA […]). In addition, in assay [3], the viability score was 1 (active).

`C=CC(=O)Nc1cccc(Nc2nc(Nc3ccc(N4CCN(C(C)=O)CC4)cc3OC)ncc2C(F)(F)F)c1`: the NF-kB reporter came out at 0.634 ± 0.16 in assay [1] (setting [4]), 0.662 ± 0.035 in assay [1] (agonist: LPS 0.1 ug/mL) and 0.977 ± 0.086 in assay [1] (agonist: MPLA […]). Further, the IRF reporter in assay [2] (agonist: 3'3'-cGAMP 10 ug/mL) turned out to be 0.0805 ± 0.0073; in assay [2] (agonist: LPS 0.1 ug/mL), 0.438 ± 0.14; in assay [2] (agonist: MPLA […]), 0.406 ± 0.04. In addition, the viability score in assay [3] is 0.926 (active).

Consider `CCCCCCCC(O)CC(CC1CCCCC1)C(=O)NN` (stereo unspecified), for which the values for the NF-kB reporter in assay [1] (setting [4]), in assay [1] (agonist: LPS 0.1 ug/mL) and in assay [1] (agonist: MPLA […]) were 0.721 ± 0.056, 0.912 ± 0.074 and 0.977 ± 0.093, respectively. In addition, the IRF reporter in assay [2] (agonist: 3'3'-cGAMP 10 ug/mL) came out at 0.88 ± 0.062; in assay [2] (agonist: LPS 0.1 ug/mL) it was 1.19 ± 0.22; in assay [2] (agonist: MPLA […]), 1.28 ± 0.28. Also, in assay [3], the viability score was 1.02 (active).

For the compound `O=C(NCC1(O)CCOc2ccccc21)c1ccccc1C(F)(F)F` (stereo unspecified), the NF-kB reporter is 1.85 ± 0.095 in assay [1] (setting [4]), 1.31 ± 0.24 in assay [1] (agonist: LPS 0.1 ug/mL) and 1.95 ± 0.67 in assay [1] (agonist: MPLA […]). Further, the IRF reporter in assay [2] (agonist: 3'3'-cGAMP 10 ug/mL) came to 0.687 ± 0.44; in assay [2] (agonist: LPS 0.1 ug/mL) it was 0.669 ± 0.34; in assay [2] (agonist: MPLA […]) it was 0.721 ± 0.084. The viability score in assay [3] was 0.574 (inactive).

`CC(C)c1ccccc1NS(=O)(=O)c1ccccc1`: the figures for the NF-kB reporter in assay [1] (setting [4]), in assay [1] (agonist: LPS 0.1 ug/mL) and in assay [1] (agonist: MPLA […]) were 0.866 ± 0.072, 0.766 ± 0.039 and 1.05 ± 0.11, respectively. Also, the results for the IRF reporter in assay [2] (agonist: 3'3'-cGAMP 10 ug/mL), in assay [2] (agonist: LPS 0.1 ug/mL) and in assay [2] (agonist: MPLA […]) were 1.08 ± 0.066, 1.4 ± 0.089 and 1.53 ± 0.16, respectively. Further, in assay [3], the viability score was 0.857 (active).

With `COc1ccc(CCNc2nnc(Cc3ccc(Cl)cc3)c(=O)[nH]2)cc1OC`, the NF-kB reporter is 0.928 ± 0.068 in assay [1] (setting [4]), 1.1 ± 0.089 in assay [1] (agonist: LPS 0.1 ug/mL) and 0.877 ± 0.11 in assay [1] (agonist: MPLA […]). For the same compound, the values for the IRF reporter in assay [2] (agonist: 3'3'-cGAMP 10 ug/mL), in assay [2] (agonist: LPS 0.1 ug/mL) and in assay [2] (agonist: MPLA […]) were 0.977 ± 0.05, 1.07 ± 0.065 and 1.04 ± 0.08, respectively. In addition, in assay [3], the viability score was 1.02 (active).

As to `CCOc1ccccc1OCCCCOc1ccc(I)cc1`, the values for the NF-kB reporter in assay [1] (setting [4]), in assay [1] (agonist: LPS 0.1 ug/mL) and in assay [1] (agonist: MPLA […]) were 1.12 ± 0.18, 1 ± 0.12 and 0.937 ± 0.11, respectively. For the same compound, the IRF reporter in assay [2] (agonist: 3'3'-cGAMP 10 ug/mL) was found to be 0.967 ± 0.025; in assay [2] (agonist: LPS 0.1 ug/mL) it was 0.994 ± 0.098; in assay [2] (agonist: MPLA […]), 1.18 ± 0.17. For the same compound, the viability score in assay [3] was 1 (active).

Turning to `CCCc1nn(C)c2c(=O)[nH]c(-c3cc(S(=O)(=O)N4CCN(C)CC4)ccc3OCC)nc12`, the NF-kB reporter in assay [1] (setting [4]) stood at 0.951 ± 0.23; in assay [1] (agonist: LPS 0.1 ug/mL) it was 1.03 ± 0.07; in assay [1] (agonist: MPLA […]), 1 ± 0.068. For the same compound, the IRF reporter in assay [2] (agonist: 3'3'-cGAMP 10 ug/mL) amounted to 0.928 ± 0.036; in assay [2] (agonist: LPS 0.1 ug/mL) it was 1.25 ± 0.16; in assay [2] (agonist: MPLA […]) it was 1.37 ± 0.22. Further, in assay [3], the viability score is 0.986 (active).

Values taken from the supplement of paper PMC10646978.
